{
  "source": "ChEMBL document CHEMBL2218924",
  "about": "“A broad activity screen in support of a chemogenomic map for kinase signalling research and drug discovery” (Biochem J, 2013)",
  "key": {"[1]": {"target": "T1, Serine/threonine-protein kinase TBK1 (Homo sapiens) (UniProt Q9UHD2)", "T1 sequence (whole entry)": "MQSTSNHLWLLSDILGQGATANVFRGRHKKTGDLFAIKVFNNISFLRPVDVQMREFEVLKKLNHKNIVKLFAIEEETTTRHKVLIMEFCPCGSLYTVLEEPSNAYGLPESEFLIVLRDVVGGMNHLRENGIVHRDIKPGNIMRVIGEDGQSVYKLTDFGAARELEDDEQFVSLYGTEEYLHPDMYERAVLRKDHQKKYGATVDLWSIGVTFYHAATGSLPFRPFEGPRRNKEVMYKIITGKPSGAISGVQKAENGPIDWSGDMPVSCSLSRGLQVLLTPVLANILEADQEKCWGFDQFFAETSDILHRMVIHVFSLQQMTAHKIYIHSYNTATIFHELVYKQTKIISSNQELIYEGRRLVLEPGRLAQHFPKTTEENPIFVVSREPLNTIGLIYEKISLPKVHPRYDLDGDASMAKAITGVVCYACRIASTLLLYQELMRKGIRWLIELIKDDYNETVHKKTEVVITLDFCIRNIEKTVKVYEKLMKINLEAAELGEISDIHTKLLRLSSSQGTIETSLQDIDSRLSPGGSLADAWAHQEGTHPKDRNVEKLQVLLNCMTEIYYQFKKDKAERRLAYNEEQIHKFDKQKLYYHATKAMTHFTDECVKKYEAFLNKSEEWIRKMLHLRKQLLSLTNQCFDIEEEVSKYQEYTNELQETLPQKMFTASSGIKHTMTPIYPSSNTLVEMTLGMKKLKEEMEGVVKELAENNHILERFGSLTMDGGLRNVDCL", "details": "at 1 µM"}, "[2]": {"target": "T1, Serine/threonine-protein kinase TBK1 (Homo sapiens)", "details": "at 10 µM"}, "[3]": {"target": "T2, TGF-beta receptor type-1 (Homo sapiens) (UniProt P36897)", "T2 sequence (whole entry)": "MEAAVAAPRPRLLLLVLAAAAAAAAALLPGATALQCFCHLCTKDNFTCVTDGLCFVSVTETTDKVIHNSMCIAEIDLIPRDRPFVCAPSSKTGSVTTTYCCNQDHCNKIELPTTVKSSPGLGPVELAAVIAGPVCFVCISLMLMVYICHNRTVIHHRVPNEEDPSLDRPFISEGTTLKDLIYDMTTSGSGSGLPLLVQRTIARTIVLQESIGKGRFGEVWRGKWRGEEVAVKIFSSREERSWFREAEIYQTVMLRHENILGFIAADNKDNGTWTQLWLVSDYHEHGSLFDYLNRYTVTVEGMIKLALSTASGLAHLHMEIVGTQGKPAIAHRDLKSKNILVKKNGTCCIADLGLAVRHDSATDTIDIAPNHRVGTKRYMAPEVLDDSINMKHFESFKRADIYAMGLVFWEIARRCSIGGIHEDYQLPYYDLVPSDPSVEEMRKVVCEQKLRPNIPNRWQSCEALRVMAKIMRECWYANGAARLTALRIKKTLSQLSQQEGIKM", "details": "at 1 µM"}, "[4]": {"target": "T2, TGF-beta receptor type-1 (Homo sapiens)", "details": "at 10 µM"}, "[5]": {"target": "Insulin-like growth factor 1 receptor (Homo sapiens) (UniProt P08069)", "sequence (P08069 31-736 limits assumed)": "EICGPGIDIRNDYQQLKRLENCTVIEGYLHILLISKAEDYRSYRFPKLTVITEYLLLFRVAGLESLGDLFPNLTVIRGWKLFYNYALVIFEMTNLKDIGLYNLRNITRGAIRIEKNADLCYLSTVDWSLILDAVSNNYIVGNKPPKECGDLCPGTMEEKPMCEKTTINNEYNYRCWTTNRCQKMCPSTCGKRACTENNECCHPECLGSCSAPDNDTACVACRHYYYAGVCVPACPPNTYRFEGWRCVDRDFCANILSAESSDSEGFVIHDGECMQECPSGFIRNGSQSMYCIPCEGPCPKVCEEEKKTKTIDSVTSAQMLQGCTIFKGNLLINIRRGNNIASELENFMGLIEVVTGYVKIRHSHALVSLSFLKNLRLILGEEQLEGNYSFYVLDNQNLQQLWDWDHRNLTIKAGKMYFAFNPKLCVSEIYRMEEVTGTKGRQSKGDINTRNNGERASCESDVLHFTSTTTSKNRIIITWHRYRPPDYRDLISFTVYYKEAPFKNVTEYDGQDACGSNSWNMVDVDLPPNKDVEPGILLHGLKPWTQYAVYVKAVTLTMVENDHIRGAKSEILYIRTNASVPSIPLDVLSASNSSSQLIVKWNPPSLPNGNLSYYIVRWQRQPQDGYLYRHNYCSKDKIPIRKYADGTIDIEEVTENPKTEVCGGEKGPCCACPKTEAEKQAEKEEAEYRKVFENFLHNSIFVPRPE", "sequence (P08069 741-1367 limits assumed)": "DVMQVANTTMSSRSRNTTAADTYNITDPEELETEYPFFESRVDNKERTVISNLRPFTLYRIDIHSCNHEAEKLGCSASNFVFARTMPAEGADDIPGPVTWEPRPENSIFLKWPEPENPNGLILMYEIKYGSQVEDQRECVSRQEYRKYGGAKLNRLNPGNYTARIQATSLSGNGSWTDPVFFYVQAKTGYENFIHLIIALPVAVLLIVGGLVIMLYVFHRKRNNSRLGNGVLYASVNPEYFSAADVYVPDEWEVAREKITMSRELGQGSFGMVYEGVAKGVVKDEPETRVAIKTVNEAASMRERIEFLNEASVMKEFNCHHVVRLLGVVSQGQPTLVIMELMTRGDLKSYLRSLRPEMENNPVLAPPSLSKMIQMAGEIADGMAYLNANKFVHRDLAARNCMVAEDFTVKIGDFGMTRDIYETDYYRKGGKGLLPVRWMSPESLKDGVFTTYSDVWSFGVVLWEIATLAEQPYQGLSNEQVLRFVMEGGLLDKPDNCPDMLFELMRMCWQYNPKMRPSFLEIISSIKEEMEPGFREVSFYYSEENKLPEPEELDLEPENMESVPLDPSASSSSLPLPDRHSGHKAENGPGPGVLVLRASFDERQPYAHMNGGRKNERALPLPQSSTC", "details": "at 1 µM"}, "[6]": {"target": "Insulin-like growth factor 1 receptor (Homo sapiens) (UniProt P08069)", "details": "at 10 µM"}, "[7]": {"target": "T3, Inhibitor of nuclear factor kappa-B kinase subunit alpha (Homo sapiens) (UniProt O15111)", "T3 sequence (whole entry)": "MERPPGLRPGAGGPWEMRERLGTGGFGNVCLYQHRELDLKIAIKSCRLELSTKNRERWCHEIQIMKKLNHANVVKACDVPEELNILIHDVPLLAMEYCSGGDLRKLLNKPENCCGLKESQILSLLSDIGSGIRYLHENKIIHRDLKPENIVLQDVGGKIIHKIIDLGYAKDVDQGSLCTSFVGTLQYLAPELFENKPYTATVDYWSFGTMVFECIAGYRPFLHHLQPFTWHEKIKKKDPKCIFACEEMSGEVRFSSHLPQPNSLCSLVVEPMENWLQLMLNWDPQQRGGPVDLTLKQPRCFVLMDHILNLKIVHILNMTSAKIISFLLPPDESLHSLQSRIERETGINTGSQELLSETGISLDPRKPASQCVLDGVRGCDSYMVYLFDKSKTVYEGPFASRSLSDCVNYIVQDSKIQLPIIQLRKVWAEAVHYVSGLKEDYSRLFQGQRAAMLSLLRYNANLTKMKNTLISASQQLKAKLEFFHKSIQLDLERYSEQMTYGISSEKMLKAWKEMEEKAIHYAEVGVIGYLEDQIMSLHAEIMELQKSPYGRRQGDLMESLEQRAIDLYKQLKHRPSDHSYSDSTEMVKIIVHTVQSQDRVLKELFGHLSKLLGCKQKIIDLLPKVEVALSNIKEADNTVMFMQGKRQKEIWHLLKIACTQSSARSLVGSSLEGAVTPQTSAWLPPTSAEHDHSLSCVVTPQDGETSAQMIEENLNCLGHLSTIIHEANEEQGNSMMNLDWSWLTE", "details": "at 1 µM"}, "[8]": {"target": "T3, Inhibitor of nuclear factor kappa-B kinase subunit alpha (Homo sapiens)", "details": "at 10 µM"}, "[9]": {"target": "T4, Inhibitor of nuclear factor kappa-B kinase subunit beta (Homo sapiens) (UniProt O14920)", "T4 sequence (whole entry)": "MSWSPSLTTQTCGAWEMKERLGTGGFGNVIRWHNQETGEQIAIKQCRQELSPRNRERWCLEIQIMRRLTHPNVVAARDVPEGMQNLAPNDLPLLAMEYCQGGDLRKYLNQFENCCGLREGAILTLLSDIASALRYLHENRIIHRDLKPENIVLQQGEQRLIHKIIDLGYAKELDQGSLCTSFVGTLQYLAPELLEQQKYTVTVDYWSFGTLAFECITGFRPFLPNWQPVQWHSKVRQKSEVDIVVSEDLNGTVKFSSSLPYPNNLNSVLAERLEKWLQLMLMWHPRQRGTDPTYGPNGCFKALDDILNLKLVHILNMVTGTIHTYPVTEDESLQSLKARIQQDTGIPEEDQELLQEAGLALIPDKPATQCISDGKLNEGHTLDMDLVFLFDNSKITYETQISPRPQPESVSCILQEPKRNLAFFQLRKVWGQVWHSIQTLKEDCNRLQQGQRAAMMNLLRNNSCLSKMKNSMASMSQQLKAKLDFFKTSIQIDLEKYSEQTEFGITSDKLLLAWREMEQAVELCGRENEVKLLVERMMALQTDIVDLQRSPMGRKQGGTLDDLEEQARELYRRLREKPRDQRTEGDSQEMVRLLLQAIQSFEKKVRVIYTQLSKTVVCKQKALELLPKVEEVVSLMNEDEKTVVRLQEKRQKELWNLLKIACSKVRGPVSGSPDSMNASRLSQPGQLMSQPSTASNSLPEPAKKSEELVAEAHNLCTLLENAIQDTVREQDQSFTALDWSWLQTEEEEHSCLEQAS", "details": "at 10 µM"}, "[10]": {"target": "Insulin receptor (Homo sapiens) (UniProt P06213)", "sequence (P06213 28-758 limits assumed)": "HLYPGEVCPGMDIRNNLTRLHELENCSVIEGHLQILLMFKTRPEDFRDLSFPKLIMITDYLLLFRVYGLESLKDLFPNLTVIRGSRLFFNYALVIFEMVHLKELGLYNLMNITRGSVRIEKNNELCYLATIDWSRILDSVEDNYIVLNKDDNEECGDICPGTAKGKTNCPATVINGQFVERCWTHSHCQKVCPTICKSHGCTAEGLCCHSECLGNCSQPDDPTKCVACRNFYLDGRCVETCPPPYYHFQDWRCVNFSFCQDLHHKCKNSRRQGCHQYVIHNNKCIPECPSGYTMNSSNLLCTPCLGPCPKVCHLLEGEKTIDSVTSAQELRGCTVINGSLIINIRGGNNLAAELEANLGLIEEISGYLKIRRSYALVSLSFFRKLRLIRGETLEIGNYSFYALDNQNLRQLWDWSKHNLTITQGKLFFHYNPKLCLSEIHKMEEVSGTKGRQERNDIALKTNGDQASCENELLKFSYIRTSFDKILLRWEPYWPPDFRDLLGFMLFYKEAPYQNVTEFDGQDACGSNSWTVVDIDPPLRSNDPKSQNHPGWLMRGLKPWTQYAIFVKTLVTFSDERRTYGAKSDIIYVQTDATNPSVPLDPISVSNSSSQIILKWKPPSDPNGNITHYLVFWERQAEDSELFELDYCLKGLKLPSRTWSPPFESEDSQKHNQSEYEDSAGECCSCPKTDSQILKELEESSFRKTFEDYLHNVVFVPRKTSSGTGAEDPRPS", "sequence (P06213 763-1382 limits assumed)": "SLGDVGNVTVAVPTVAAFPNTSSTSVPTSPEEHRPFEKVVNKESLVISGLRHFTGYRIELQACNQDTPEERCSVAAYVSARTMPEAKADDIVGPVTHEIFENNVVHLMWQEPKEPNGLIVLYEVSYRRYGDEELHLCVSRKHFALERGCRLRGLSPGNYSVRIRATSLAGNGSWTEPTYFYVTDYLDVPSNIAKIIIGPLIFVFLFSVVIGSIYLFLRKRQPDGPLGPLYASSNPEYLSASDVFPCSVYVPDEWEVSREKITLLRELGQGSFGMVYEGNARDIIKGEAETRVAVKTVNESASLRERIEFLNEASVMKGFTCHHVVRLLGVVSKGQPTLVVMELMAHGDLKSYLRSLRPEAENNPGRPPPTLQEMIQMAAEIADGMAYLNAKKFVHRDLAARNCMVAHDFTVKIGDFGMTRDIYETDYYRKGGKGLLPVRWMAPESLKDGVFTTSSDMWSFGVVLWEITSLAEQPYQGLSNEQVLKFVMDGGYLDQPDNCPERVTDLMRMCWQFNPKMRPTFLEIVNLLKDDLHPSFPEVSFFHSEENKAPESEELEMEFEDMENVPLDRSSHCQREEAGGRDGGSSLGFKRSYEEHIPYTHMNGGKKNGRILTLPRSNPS", "details": "at 1 µM"}},
  "data": [
    {"smiles": "O=C(CCCc1ccc(-c2ccccc2F)cc1)Nc1ccc(O)cc1", "values": [
      {"measurement": "residual activity", "setting": "[1]", "value": 90, "unit": "%"},
      {"measurement": "residual activity", "setting": "[2]", "value": 73, "unit": "%"},
      {"measurement": "residual activity", "setting": "[3]", "value": 108, "unit": "%"},
      {"measurement": "residual activity", "setting": "[4]", "value": 112, "unit": "%"},
      {"measurement": "residual activity", "setting": "[5]", "value": 100, "unit": "%"},
      {"measurement": "residual activity", "setting": "[6]", "value": 92, "unit": "%"},
      {"measurement": "residual activity", "setting": "[7]", "value": 101, "unit": "%"},
      {"measurement": "residual activity", "setting": "[8]", "value": 129, "unit": "%"},
      {"measurement": "residual activity", "setting": "[9]", "value": 101, "unit": "%"},
      {"measurement": "residual activity", "setting": "[10]", "value": 112, "unit": "%"}
    ]}
  ]
}
